A word on the inhibition: it is the relative decrease from the control value, in per cent.

These results are taken from PubChem BioAssay.

Assay [1] is described as follows: Wnt pathway potentiators raising nuclear beta-catenin – imaging, WNT3A-conditioned medium, mouse C2C12, NPC library, primary screen (AID 1117326; in the data active = nuclear beta-catenin stimulation mostly above about 4.2%, no sharp cut-off; inactive = mostly below about 10%). The following applies: stronger effect = higher value.
Assay [2] in a line: stimulators of insulin release from INS-1E, primary screen, cell-based, 5 mM glucose, NPC library (AID 1117329;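 active = compound raises insulin release from rat beta cells at 5 mM glucose, no numeric limit stated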). The following applies: rat INS-1E insulin secretion, at 10 µM, stronger effect = higher value.
Assay [3] can be described thus: growth inhibition of GSK3B-pretreated HCT116 cells – cell-based, CellTiter-Glo, 0.2 to 20 µM (AID 1117336;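 active = compounds lowering colon cancer cell viability after pretreatment blocking the GSK3B kinase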). The following applies: HCT116 viability after GSK3B inhibitor, at 20 µM, stronger effect = higher value.
A short description of assay [4]: inhibition of endothelial tube formation, primary screen, imaging, VEGF stimulated, CD31 staining, tube area, NPC library (AID 1117340;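 active = compound that reduces growth-factor-driven endothelial tube area in a mixed cell culture, no cutoff stated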). Conditions: VEGF-stimulated ADSC/ECFC co-culture, at 10 µM, stronger effect = higher value.
The nature of assay [5]: GLP1 release stimulators, primary, NCI-H716, NPC library (AID 1117341;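 active = compound raises GLP1 secretion from the human gut endocrine cells, with no numeric limit stated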). The following applies: NCI-H716 cells, at 10 µM, stronger effect = higher value.
Assay [6] can be described thus: HCT116 colon cancer cell growth inhibition, primary screen, CellTiter-Glo luminescence, NPC library (AID 1117342;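 active = compounds that lower survival of HCT116 colon cancer cells in the luminescence readout, no numeric limit stated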). Conditions: at 20 µM (top of the series). A general note: ATP-based viability assays read luminescence as a measure of living cells.
Assay [7] is described as follows: reduced SW480 viability measured with CellTiter-Glo, NPC library, primary (AID 1117343;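 active = compounds that lower viability of the colon cancer cells in the luminescence readout, with no numeric limit stated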). Conditions: CellTiter-Glo luminescence; at 20 µM (top of the series).
A short description of assay [8]: NPC library primary testing for decreased DLD-1 cell viability via CellTiter-Glo (AID 1117346;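 active = compounds that lower survival of DLD-1 colon cancer cells in the luminescence readout, no cutoff given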). The following applies: DLD-1 viability, CellTiter-Glo luminescence; at 20 µM (top of the series).
Assay [9] deals with 6-phosphogluconate dehydrogenase, decarboxylating (Homo sapiens) (UniProt P52209). Kind of assay: inhibition of human phosphogluconate dehydrogenase – biochemical, recombinant enzyme, NADPH absorbance, primary screen (AID 1159550;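 active = at least 20% inhibition of 6-phosphogluconate dehydrogenase activity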). Conditions: recombinant 6PGD, NADPH absorbance 341 nm; at 10 µM; stronger effect = higher value.
Assay [10] in a line: modulation of C. elegans fzo-1 (AID 1259413; call rule not given here;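 note: fzo-1 mutant C. elegans worms in liquid wells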). The following applies: C. elegans fzo-1 modulator screen, mean read-out; stronger effect = higher value.
Assay [11] can be described thus: EMT-state selective cytotoxicity in co-culture – imaging, PC-3E GFP, TEM4-18 mCherry, primary screen (AID 1345086;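 active = compounds killing one labelled cell type while sparing the other, by normalised counts and ratio limits, not self-fluorescent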;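 for all read-outs here: cells exposed to compound for 72 h before imaging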;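 for red/green cell ratio (normalised): normalised mesenchymal count divided by normalised epithelial count so high means epithelial killing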). The following applies: PC-3E GFP / TEM4-18 mCherry co-culture, imaging cell counts, at 1 µM; for red/green cell ratio (normalised): actives lie on both sides, counts scaled to control wells, 1 = unselective.
A short description of assay [12]: MELAS cybrid and Rieske KO viability enhancers – cell-based, MELAS cybrids, Rieske KO mouse fibroblasts, CellTiter-Glo, primary screen (AID 1508586;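 active = mean z-score across replicates of 1.96 or higher in either the MELAS or the Rieske mutant cell line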;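 note: z relative to plate mean and SD of compound and empty wells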). Conditions: low glucose.
For assay [13], the target named is NAD(+) hydrolase SARM1 (Homo sapiens) (UniProt Q6SZW1). Kind of assay: blocking NAD cleavage by SARM1 SAM-TIR – cell lysate, NAD-Glo luminescence (AID 1508614;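 active = compound whose remaining NAD level is above about 45 nM, limit read from the data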;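 note: higher remaining NAD means stronger inhibition of SARM1 NADase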). Conditions: SAM-TIR HEK293T lysate NADase, at 1 µM, stronger effect = higher value.
For assay [14], the target named is Mitogen-activated protein kinase 7 (Homo sapiens) (UniProt Q13164). Kind of assay: Gal4-ERK5 driven luciferase induction – cell-based, HTS, primary screen (AID 1508626;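 active = luciferase signal above three times the same-plate solvent-only control wells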;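 note: luciferase driven by Gal4-ERK5 fusion binding five Gal4 sites before minimal TATA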). Conditions: HeLa Gal4-ERK5 transactivation, 18 h, at 5 µM, stronger effect = higher value.
A further assay relates to F380Y. In words: BK channel mutant inhibitors and activators – cell-based, U2OS BacMam, thallium flux, beta subunits, selectivity assay, profiling panel (AID 1259406).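 Note: initial slope of Thallos dye fluorescence rise after thallium is added; log ratio against the mean of 0.3% DMSO vehicle wells on the same plate.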 Conditions: U2OS BacMam BK variants, at 30 µM.
A further assay has as its system F380Y/beta1. The assay is described as above. Conditions: U2OS BacMam BK variants, at 30 µM.
A further assay has as its system F380Y/beta2Delta. Described as above. The following applies: U2OS BacMam BK variants, at 30 µM.
A further assay concerns F380Y/beta4. Described as above. The following applies: U2OS BacMam BK variants, at 30 µM.
In assay [15] the target is Calcium-activated potassium channel subunit alpha-1 (Homo sapiens) + Leucine-rich repeat-containing protein 26 (Homo sapiens) (UniProt Q12791+Q2I0M4). The description is as above. The following applies: U2OS BacMam BK variants, F380Y/Slo1WT/gamma1, at 30 µM.
[16] abbreviates: measured here: epithelial PC-3E GFP cell survival.
Where [17] appears, read: measured here: mesenchymal TEM4-18 mCherry cell survival.
Setting [18] is: MELAS cybrid survival, CellTiter-Glo 48 h, stronger effect = higher value.
Setting [19] is: Rieske KO mouse fibroblast survival, CellTiter-Glo 72 h.

Where “and” joins values, the source holds several entries; their conditions need not be identical. Identical values can stand only once. Calls of active or inactive are those of the source.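 Rule for the calls, unless noted: active = thallium flux through the channel raised or lowered by more than 3 SD from vehicle-only wells, actives on both sides; inactive = the rest.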

Chain of NAD(+) hydrolase SARM1 (Homo sapiens) (Q6SZW1 whole entry, looked up, the tested form may be a part): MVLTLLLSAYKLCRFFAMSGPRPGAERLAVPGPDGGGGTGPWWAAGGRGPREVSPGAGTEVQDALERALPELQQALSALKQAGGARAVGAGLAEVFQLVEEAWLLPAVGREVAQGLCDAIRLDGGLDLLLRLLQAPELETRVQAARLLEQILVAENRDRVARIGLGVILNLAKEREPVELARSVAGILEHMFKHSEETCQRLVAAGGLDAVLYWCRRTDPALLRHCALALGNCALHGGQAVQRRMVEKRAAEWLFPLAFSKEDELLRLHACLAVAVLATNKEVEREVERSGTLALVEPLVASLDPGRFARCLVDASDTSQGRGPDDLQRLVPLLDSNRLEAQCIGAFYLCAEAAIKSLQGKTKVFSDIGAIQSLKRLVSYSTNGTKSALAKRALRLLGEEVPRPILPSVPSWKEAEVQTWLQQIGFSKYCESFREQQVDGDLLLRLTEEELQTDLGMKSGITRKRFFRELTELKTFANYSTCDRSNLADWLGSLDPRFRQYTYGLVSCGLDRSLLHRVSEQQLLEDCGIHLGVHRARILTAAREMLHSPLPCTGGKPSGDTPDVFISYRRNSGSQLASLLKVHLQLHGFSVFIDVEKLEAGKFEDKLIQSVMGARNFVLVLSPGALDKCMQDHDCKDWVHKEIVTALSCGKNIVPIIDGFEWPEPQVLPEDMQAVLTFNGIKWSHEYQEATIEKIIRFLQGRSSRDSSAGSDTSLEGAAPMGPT
Chain of 6-phosphogluconate dehydrogenase, decarboxylating (Homo sapiens) (P52209 whole entry, looked up): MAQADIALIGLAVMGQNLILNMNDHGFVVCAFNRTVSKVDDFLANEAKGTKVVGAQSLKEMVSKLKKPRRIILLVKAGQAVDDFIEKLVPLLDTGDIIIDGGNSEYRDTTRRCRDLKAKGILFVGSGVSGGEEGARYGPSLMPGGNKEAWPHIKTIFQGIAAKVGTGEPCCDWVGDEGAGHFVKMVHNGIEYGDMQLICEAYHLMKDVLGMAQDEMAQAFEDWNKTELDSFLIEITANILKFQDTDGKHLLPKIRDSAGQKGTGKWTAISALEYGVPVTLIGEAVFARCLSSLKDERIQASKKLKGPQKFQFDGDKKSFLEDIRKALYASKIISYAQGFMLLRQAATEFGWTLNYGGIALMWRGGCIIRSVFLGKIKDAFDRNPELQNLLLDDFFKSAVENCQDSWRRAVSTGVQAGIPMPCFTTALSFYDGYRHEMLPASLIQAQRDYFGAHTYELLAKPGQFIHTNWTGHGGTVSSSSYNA
Chain of Calcium-activated potassium channel subunit alpha-1 (Homo sapiens) + Leucine-rich repeat-containing protein 26 (Homo sapiens) (Q2I0M4 whole entry, looked up, one chain of several): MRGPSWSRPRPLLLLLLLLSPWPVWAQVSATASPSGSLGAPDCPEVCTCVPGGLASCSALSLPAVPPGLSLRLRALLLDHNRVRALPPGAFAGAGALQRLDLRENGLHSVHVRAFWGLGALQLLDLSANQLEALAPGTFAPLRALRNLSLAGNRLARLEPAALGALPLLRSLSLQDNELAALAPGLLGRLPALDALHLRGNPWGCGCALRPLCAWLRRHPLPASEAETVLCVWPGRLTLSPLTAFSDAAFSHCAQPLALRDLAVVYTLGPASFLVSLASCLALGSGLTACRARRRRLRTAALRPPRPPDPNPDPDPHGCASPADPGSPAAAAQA
Chain of Mitogen-activated protein kinase 7 (Homo sapiens) (Q13164 whole entry, looked up, the tested form may be a part): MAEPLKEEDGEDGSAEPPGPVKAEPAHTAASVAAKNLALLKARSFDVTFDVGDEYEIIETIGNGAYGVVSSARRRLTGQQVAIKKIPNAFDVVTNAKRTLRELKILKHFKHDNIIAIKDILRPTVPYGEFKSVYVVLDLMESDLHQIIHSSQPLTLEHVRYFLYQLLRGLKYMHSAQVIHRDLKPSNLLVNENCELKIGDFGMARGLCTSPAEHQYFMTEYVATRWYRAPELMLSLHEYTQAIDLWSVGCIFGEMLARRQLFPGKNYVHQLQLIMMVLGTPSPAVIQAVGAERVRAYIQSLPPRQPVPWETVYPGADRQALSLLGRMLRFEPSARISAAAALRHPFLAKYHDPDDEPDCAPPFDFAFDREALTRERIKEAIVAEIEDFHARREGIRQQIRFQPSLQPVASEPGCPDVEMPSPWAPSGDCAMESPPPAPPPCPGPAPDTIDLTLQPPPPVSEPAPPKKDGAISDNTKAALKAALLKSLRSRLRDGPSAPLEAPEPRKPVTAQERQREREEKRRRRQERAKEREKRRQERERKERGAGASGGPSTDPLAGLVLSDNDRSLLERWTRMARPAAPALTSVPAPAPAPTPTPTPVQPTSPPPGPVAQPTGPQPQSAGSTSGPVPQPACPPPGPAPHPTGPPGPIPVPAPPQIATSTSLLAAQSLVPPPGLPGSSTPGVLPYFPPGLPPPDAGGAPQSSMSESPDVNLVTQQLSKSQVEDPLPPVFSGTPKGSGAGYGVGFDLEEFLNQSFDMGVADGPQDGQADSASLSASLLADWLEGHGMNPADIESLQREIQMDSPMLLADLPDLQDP

For the molecule `CCCc1cc(=O)[nH]c(=S)[nH]1`, the nuclear beta-catenin stimulation in assay [1] (at 10 µM) is 0.6% (inactive); in assay [1] (stimulation, at 2 µM), 0.8%. In addition, in assay [2], the insulin secretion stimulation was -0.9% (inactive). Also, the viability decrease in assay [3] is -14.4% (inactive). Besides, the tube area decrease in assay [4] was 8.2% (inactive). The GLP1 secretion stimulation in [5] was -0.8% (inactive). Besides, the inhibition of viability in assay [6] was -19.2% (inactive). Besides, the viability decrease (inhibition) in assay [7] is -1.9% (inactive); in assay [8] it was -28.7% (inactive). In addition, in [9], the inhibition is -7.2% (inactive). Further, the mean signal in [10] is 248 (inactive). The red/green cell ratio (normalised) in assay [11] is 1.26 (inactive). The normalised cell number in [11] (setting [16]) was 1.05; in assay [11] (setting [17]), 1.32. In addition, the z-score was -0.276 (inactive) and 0.0359 (inactive) in assay [12] (setting [18]); 0.644 and -0.188 in [12] (setting [19]). In addition, the remaining NAD in [13] was 10 nM (inactive). Further, in assay [14], the luciferase signal was 88 AU (inactive). Moreover, the log fold change Tl+ flux was 0.00762 (inactive) in the assay on F380Y; -0.132 (active) in the assay on F380Y/beta1; -0.0326 (inactive) in the assay with F380Y/beta2Delta; 0.0238 (inactive) with F380Y/beta4; 0.00637 (inactive) in [15].
`O=C(O)CCCc1ccccc1`: the nuclear beta-catenin stimulation in [1] (at 10 µM) was 0.2% (inactive); in [1] (stimulation, at 2 µM) it was 0.9%. Moreover, the insulin secretion stimulation in assay [2] is 1.8% (inactive). For the same molecule, in assay [3], the viability decrease is -6.2% (inactive). In assay [4], the tube area decrease is -15% (inactive). Moreover, the GLP1 secretion stimulation in [5] is -1.1% (inactive). In addition, the inhibition of viability in [6] was 0.1% (inactive). Moreover, the viability decrease (inhibition) in assay [7] is 12.5% (inactive); in [8], -3.9% (inactive). The inhibition in [9] is -10% (inactive). The mean signal in [10] was 232 (inactive). Moreover, in assay [11], the red/green cell ratio (normalised) was 1 (inactive). Further, the normalised cell number in assay [11] (setting [16]) was found to be 1.12; in [11] (setting [17]), 1.11. Also, the z-score was -0.2 (inactive) and -0.108 (inactive) in assay [12] (setting [18]); -0.148 and -0.948 in assay [12] (setting [19]). Further, the remaining NAD in [13] is 10 nM (inactive). For the same molecule, the log fold change Tl+ flux in the assay with F380Y was 0.0311 (inactive); with F380Y/beta1, 0.0211 (inactive); in the assay on F380Y/beta2Delta, -0.00447 (inactive); with F380Y/beta4 it was 0.0283 (inactive); in [15], 0.00509 (inactive).
Consider `O=C(O)c1cccnc1`, for which the nuclear beta-catenin stimulation was -0.4% (inactive) in [1] (at 10 µM) and -0.5% in [1] (stimulation, at 2 µM). Also, the insulin secretion stimulation in assay [2] is -1.6% (inactive). The viability decrease in assay [3] is -0.65% (inactive). Further, the tube area decrease in assay [4] is -17.1% (inactive). Moreover, the GLP1 secretion stimulation in assay [5] is -5.4% (inactive). Further, the inhibition of viability in assay [6] was -15.8% (inactive). Also, the viability decrease (inhibition) in assay [7] was 37.9% (inactive); in [8], 4.6% (inactive). In assay [9], the inhibition is -13.9% (inactive). Moreover, in assay [10], the mean signal was 255 (inactive). Also, in assay [11], the red/green cell ratio (normalised) is 1.22 (inactive). Besides, the normalised cell number in [11] (setting [16]) came out at 0.91; in assay [11] (setting [17]), 1.11. For the same molecule, the z-score in assay [12] (setting [18]) was -0.357 (inactive) and 0.00203 (inactive); in assay [12] (setting [19]) it was 0.576 and -0.807. In addition, the remaining NAD in [13] is 10 nM (inactive). In addition, the luciferase signal in [14] is 44 AU (inactive). Besides, the log fold change Tl+ flux with F380Y was -0.0113 (inactive); in the assay on F380Y/beta1, 0.00202 (inactive); with F380Y/beta2Delta, 0.0201 (inactive); in the assay on F380Y/beta4, 0.0275 (inactive); in assay [15], -4.3e-05 (inactive).
